CHRM1 agonist = human M1 muscarinic receptor agonism | CHO-K1 hM1, Fluo-8 calcium fluorescence, agonist mode; 0% DMSO, 100% acetylcholine EC100 | actives 0.33% (n = 360,000) | P11229 | AID 588814 | activation, % at 3 µM;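 active = activation above the run's mean compound activation plus 3 SD, cut at about 16% in these data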;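 also: peak over basal fluorescence ratio within a 140 s kinetic read after compound addition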
Target sequence (P11229 whole entry, looked up): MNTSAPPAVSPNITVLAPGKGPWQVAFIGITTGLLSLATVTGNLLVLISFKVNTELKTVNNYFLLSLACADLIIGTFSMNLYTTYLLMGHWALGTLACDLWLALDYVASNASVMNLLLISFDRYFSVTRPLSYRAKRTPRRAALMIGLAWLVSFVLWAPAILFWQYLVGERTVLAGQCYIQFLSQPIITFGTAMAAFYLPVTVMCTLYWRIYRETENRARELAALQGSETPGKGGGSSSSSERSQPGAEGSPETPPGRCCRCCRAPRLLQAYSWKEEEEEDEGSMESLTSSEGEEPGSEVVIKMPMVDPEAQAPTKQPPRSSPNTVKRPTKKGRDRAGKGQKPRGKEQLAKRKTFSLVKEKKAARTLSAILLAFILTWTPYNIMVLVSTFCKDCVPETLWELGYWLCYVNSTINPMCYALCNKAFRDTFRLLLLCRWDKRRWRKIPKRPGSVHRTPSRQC
M1 PAM = human CHRM1 positive allosteric modulation; CHO-K1 hM1, Fluo-8 calcium fluorescence, ACh EC20; 0% = ACh EC20, 100% = maximal ACh; P11229; AID 588819; activation, % at 3 µM; actives 0.088% (n = 360,000); in the data active = activation above about 19%, passing the limit was not always enough
CHO-K1 Ca antag = nonselective inhibitor or artifact in parental CHO-K1 cells; actives 0.6% (n = 360,000); inhibition, % at 3 µM; ATP-induced calcium, Fluo-8 fluorescence;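 active = inhibition above a per-plate cutoff, the plate's mean sample inhibition plus 3 SD, cut at about 24% in these data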;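 also: 0% = DMSO plus EC80 ATP and 100% = DMSO alone without ATP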
M1 antag = antagonists of human M1 muscarinic receptor; P11229; CHO-K1 hM1, Fluo-8 calcium fluorescence, ACh EC80 antagonist; inhibition, % at 3 µM; actives 1.3% (n = 360,000);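 active = percent inhibition above its own plate's cutoff, namely the mean of that plate's compound wells plus 3 SD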;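 also: peak over basal fluorescence ratio during 140 s after agonist addition; 0% = ACh EC80 plus DMSO and 100% = DMSO alone without agonist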
M1 ag parental = M1 agonist counterscreen hit in parental CHO-K1 cells. Fluo-8 calcium fluorescence; scaled to maximal ATP response, vehicle zero. activation, % at 3 µM. actives 0.48% (n = 360,000). AID 602248; in the data active = activation above about 15%;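 also: untransfected CHO-K1 host cells lacking M1 receptor as counterscreen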
M1 PAM parental = nonselective activator or artifact in parental CHO-K1 calcium assay | ATP EC20, Fluo-8 calcium fluorescence; 0% at ATP EC20, 100% at ATP max | actives 0.02% (n = 360,000) | activation, % at 3 µM | AID 602247;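 active = activation above the run cutoff, the mean activation of all test compounds plus 3 SD, cut at about 40% in these data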;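 also: peak over basal fluorescence ratio in a 140 s read after ATP addition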
Active calls of the source: *; . = no result given; ! = not confirmed by another sample. Hits are enriched below; roughly 2.4% of the tested compounds scored in any of these assays.

SMILES	CHRM1 agonist	M1 PAM	CHO-K1 Ca antag	M1 antag	M1 ag parental	M1 PAM parental
COc1ccc2cc(C(=O)C3CCCN(C4CCOCC4)C3)ccc2c1 (configuration not stated)	-7	-8	-12	4	2	10
O=C(COC(=O)c1cc(Br)cc(Br)c1O)NC12CC3CC(CC(C3)C1)C2	-5	7	-4	-10	0	14
C[C@]12CC[C@H](N)CC1=CCC1C2CC[C@@]2(C)C1CC[C@@H]2O (some centres not stated)	-6	1	-13	-5	2	19
Cc1ccc(O)c(C)c1	-3	3	-6	-7	0	2
c1ccc(C(c2ccccc2)c2ccncc2)cc1	-6	-28	-10	70*	1	19
O=C1NC(=O)N(c2ccc(Cl)cc2)C(=O)/C1=C\c1ccc(Sc2nc3ccccc3[nH]2)o1	11	1	29*	-1	8	-16
S=C(NCCc1ccccc1)N1Cc2ccc(Br)cc2-n2nncc2C1	7	5	5	0	1	-2
CCC1(CCC(C)C)C(=O)NC(=O)N(c2ccccc2)C1=O (configuration not stated)	.	.	-23	.	2	21
C[N+](C)(C)CCOC(=O)CBr	20*	7	-9	-34	1	18
CC(C)c1ccc(N2C(=O)NC(=O)/C(=C\c3cnc(-c4ccccc4)nc3)C2=O)cc1	-3	26*	1	4	0	0
COc1ccc(C(=O)C2CCCN(Cc3cccc(C)n3)C2)c(OC)c1 (configuration not stated)	-7	-23	-21	46*	5	25
O=c1[nH]c(=O)n(C2CCCCC2)c(O)c1/C=C/C=Nc1ccccc1	18*	-2	-4	1	18*	3
CC[N+](C)(CC)CCCOC(=O)C(O)(c1ccccc1)C1CCCCC1 (configuration not stated)	-9	-23	-9	96*	0	32
COc1ccc(C(=O)C2CCCN(Cc3ccc(C)s3)C2)c(OC)c1 (configuration not stated)	-7	-8	-9	1	1	11
CN1CC2=CC(O)CC3Oc4c(O)ccc(c4[C@]23C)C1 (some centres not stated)	-4	3	2	-5	0	17
CCOc1ccccc1C1SCC(=O)Nc2c1c(=O)[nH]n2C(CC)CC (configuration not stated)	-3	8	-12	-27	1	17
CCC(=O)c1c(O)n(C2CCCCCC2)c(=O)[nH]c1=O	-3	1	28*	-1	0	-6
C[N+]12CCC(CC1)C(=C(c1ccccc1)c1ccccc1)C2	-7	-25	-9	98*	0	21
CC(C)[N+](C)(CCC(C(N)=O)(c1ccccc1)c1ccccc1)C(C)C	-8	-26	7	99*	1	8
O=C(O)C1CN2CCC1CC2 (configuration not stated)	25*	-6	0	4	0	7
COC(=O)[C@@H]1N=C(c2ccc(OC)cc2)O[C@]12C(=O)N(C)c1ccc(Cl)cc12	.	.	2	.	1	-6
CCN1/C(=C\C=C\C2=[N+](CC)c3ccccc3C2(C)C)C(C)(C)c2ccccc21	388*	-20	94*	96*	313*	-24
O=C(c1cccs1)C1CN2CCC1CC2 (configuration not stated)	-5	-19	-3	38*	0	7
CN(C)CCSC1c2ccccc2CSc2ccccc21 (configuration not stated)	-8	-27	-2	99*	3	9
COC(=O)[C@@H]1[C@@H](C(=O)OC)C2(c3ccccc3-c3ccccc32)N(c2ccc(Cl)cc2)N1C#N	-4	-2	26*	-12	0	5
SMILES	CHRM1 agonist	M1 PAM	CHO-K1 Ca antag	M1 antag	M1 ag parental	M1 PAM parental
N#CC(c1cccnc1)N1CCOCC1 (configuration not stated)	-7	4	-2	6	1	-2
Cc1ccccc1-[n+]1c(-c2ccccc2)cc(-c2ccccc2)cc1-c1ccccc1	-8	-28	6	65*	5	-3
CC(=O)O[C@H]1CC[C@@]2(C)[C@H](C1)C(=O)C[C@H]1[C@@H]3CC[C@@H]4[C@@H](CN5C[C@@H](C)CC[C@H]5[C@@]4(C)O)[C@@H]3C[C@@H]12	-12	-33	23	100*	1	-12
O=C(CCN1CC1)OCCOC(=O)CCN1CC1	-5	5	-15	-12	1	11
CCOP(=S)(OCC)Oc1cc(C)oc(=O)c1	-2	29*	-3	1	1	-2
N#Cc1c(N2CCNCC2)nc(-c2ccco2)c2c1CCCC2	-4	8	16	-12	0	-24
COC(=O)C1=C(c2ccccc2)C[C@@H]2CC[C@H]1N2C(=O)NCc1ccccc1	-10	9	-6	-12	0	-6
ClCCN(CCCl)c1ccc(-n2cnc3c(Cl)ncnc32)cc1	-6	-3	-8	0	0	8
CCCCCCC(Cl)(Cn1ccnc1)c1ccccc1 (configuration not stated)	-6	-24	-4	33*	1	22
O=P(C(=Nc1ccc(Cl)cc1)N1CCOCC1)(N1CCOCC1)N1CCOCC1	-3	3	-4	-2	0	1
CC(=O)c1cn(Cc2ccccc2C#N)c2ccccc12	1	-11	28*	35	17*	-10
CCCCCCn1c(O)c(C=Nc2c(C)n(C)n(-c3ccccc3)c2=O)c(=O)[nH]c1=O	-6	-18	6	47*	0	-4
CC1(C)CN=C(Nc2ccc(F)c(F)c2)S1	20*	6	-12	-13	23*	21
C=CCC1(Nc2ccccc2)CC(C)N(C)CC1C (configuration not stated)	-8	-27	20	97*	0	-29
COc1ccc(-n2c(O)c(/C(C)=N/N3CCCCCC3)c(=O)[nH]c2=O)cc1	-1	34*	-5	-12	0	0
CCOC(=O)C(O)(c1ccc(N(CC)C(=O)COc2ccccc2)cc1)C(F)(F)F (configuration not stated)	-10	12	-18	-22	2	15

Screens deposited in PubChem by The Scripps Research Institute Molecular Screening Center.
